# Results: PubChem BioAssay (EPA / NIEHS)
# Calls of active or inactive are those of the source. The calls were made as follows: active = hit-call score of the fitted dose curve at least 0.9, where 1 is the maximum; inactive = score below 0.9.
# Assay: APR_HepG2_MitoticArrest_72hr: Apredica 72-hour HepG2 Assay for Mitotic Arrest (AID 2282918)
# Settings: high-content imaging, actives raise or lower the signal
# Method: APR_HepG2_72hr is a cell-based, multiplexed-readout assay that uses HepG2, a human liver cell line, with measurements taken at 72 hours after chemical dosing in a 384-well plate.APR_HepG2_MitoticArrest_72hr is one of 10 assay component(s) measured or calculated from the APR_HepG2_72hr assay. It is designed to make measurements of cell phenotype, a form of morphology reporter, as detected with fluorescence intensity signals by HCS Fluorescent Imaging technology.Data from the assay component APR_HepG2_MitoticArrest_72hr was analyzed into 1 assay endpoint. This assay endpoint, APR_HepG2_MitoticArrest_72hr, was analyzed with bidirectional fitting relative to DMSO as the negative control and baseline of activity. Using a type of morphology reporter, measures of protein for gain or loss-of-signal activity can be used to understand the signaling at the pathway-level as they relate to the gene . Furthermore, this assay endpoint can be referred to as a primary readout, because this assay has produced multiple assay endpoints where this one serves a signaling function. To generalize the intended target to other relatable targets, this assay endpoint is annotated to the cell cycle intended target family, where the subfamily is arrest.
# Cells were treated with dimethyl sulfoxide (DMSO) as a solvent control at a final concentration of 0.5% v/v or with compounds in DMSO with a resulting final DMSO concentration of 0.5% v/v. Compound treatment was done at concentrations of 0.39, 0.78, 1.56, 3.12, 6.24, 12.5, 25, 50, 100, and 200 uM in duplicate on each plate. Cells were treated with compounds for 1, 24, or 72 hr. Carbonyl […] m-chloro-phenylhydrazone (CCCP) and taxol were used as positive controls for mitochondrial function and cytoskeletal stability, respectively; DMSO served as the negative control for this experiment. Cells were fixed by the direct addition of 50 uL formaldehyde in Hank's Balanced Salt Solution (HBSS) to a final concentration of 3.7%. After incubation in the fixation medium for 30 min at room temperature (293-298 K), cells were rinsed twice with HBSS and treated with cell permeabilization buffer (16 uL of 0.5% Triton X-100) for 10 min at room temperature (293-298 K) before labeling. For mitochondrial membrane potential and mitochondrial measurements, pre-fixed cells were incubated with 50 uL of MitoTracker Red CMXRos (Invitrogen) at a concentration of 250 nM for 30 min before fixation. In the remaining cases, post-fixed cells were labeled by incubation with a multiplexed mixture of primary antibodies in HBSS for 60 min at room temperature (293-298 K) to detect immunoreactivity of c-Jun (1:500), phospho-histone H3 (1:100), phospho-histone H2A.x (1:200), p53 (1:400), alpha-tubulin (1:200) and Hoechst 33342 (2 ug/mL). Cells were labeled for multiplexed imaging on two separate plates: a) Hoechst 33342, MitoTracker Red, phospho-histone H3, and alpha-tubulin, and b) Hoechst 33342, phospho-histone H2A.x, and c-Jun. A final rinse with HBSS (50 uL) was performed before analysis. The primary and secondary antibodies for the proteins were phospho-histone H3 (rabbit anti-phospho-histone H3 and FITC-donkey anti-rabbit IgG), phospho-histone H2A.x (mouse anti-phospho-histone H2A.x and FITC-donkey anti-mouse IgG), c-Jun (rabbit anti-phospho-c-Jun and Cy3-donkey anti-rabbit IgG), p53 (sheep anti-p53 and Cy5-donkey anti-sheep IgG), alpha-tubulin (mouse anti-alpha-tubulin and Cy5-donkey anti-mouse IgG). These antibodies are available as the CellCiphr HepG2 assay kit (Millipore).Digital images of each well were captured using a Cellomics ArrayScan VTI (Thermo Scientific Cellomics) (0.8 NA objective, 0.63x optical coupler, and XF-93 filter set) at 20x magnification. The images were acquired using the autofocus feature of the ArrayScan instrument, which entails the following steps. First, the camera focuses on channel 1 (Hoechst 33342), where nuclei are identified. Second, a Z offset of 1 um is used for capturing mitochondria (MitoTracker Red). […]
SMILES,outcome,AC50
Cc1cccc(C)c1O,inactive,
Cc1nc(C)nc(N2C[C@@H](C)N(c3ccnc([C@@H](C)O)n3)[C@@H](C)C2)n1,inactive,
C[Si]1(C)O[Si](C)(C)O[Si](C)(C)O[Si](C)(C)O1,inactive,
C1CCC(SSC2CCCCC2)CC1,inactive,
CN1CCN(Cc2cc(-c3ccc4[nH]c(=O)oc4c3)co2)[C@@H](c2ccc(F)cc2)C1,,27 µM (active)
CC(C)(C)c1cc(O)c(C(C)(C)C)cc1O,,11.8 µM (active)
O=C(O)CCCCC(=O)O,inactive,
CCNc1cccc(C)c1,inactive,
Nc1ccc2c(c1)C(=O)c1ccccc1C2=O,,10.2 µM (active)
COc1ccc(C)cc1N,inactive,
Cc1ccc(Cl)cc1,inactive,
CCCc1cc(=O)[nH]c(=S)[nH]1,inactive,
COCCOC[C@H](CC1(C(=O)NC2CCC(C(=O)O)CC2)CCCC1)C(=O)Oc1ccc2c(c1)CCC2 (stereo not given in full),inactive,
Nc1ccccc1N,,14.2 µM (active)
CC1(C)NC(=O)NC1=O,inactive,
CCCCCCCCCCO,inactive,
NS(=O)(=O)c1cc2c(cc1Cl)NCNS2(=O)=O,inactive,
Cc1cc(=O)[nH]c(=S)[nH]1,inactive,
CCCCCCC(=O)OCC,inactive,
Nc1ccc(S(=O)(=O)c2ccc(N)cc2)cc1,inactive,

SMILES,outcome,AC50
Clc1cc(Cl)c(Cl)cc1Cl,inactive,
O=c1[nH]cc(F)c(=O)[nH]1,inactive,
Oc1ccc2ccccc2c1N=Nc1ccccc1,inactive,
Oc1ccc2c(c1)OC[C@@H](N1CCC(O)(c3ccc(F)cc3)CC1)[C@H]2O,inactive,
O=C(N[C@@H](Cc1ccccc1)[C@@H](O)C(=O)N1C[C@@H](O)[C@@H](O)C1)c1cc2cc(Cl)ccc2[nH]1,,108 µM (active)
Cc1ccc(C)c(C)c1,inactive,
c1cc(-c2ccncc2)ccn1,inactive,
Cc1cccc([N+](=O)[O-])c1C,inactive,
Cc1c(C(=O)O)c(O)cc2c1C(=O)c1c(O)c([C@@H]3O[C@H](CO)[C@@H](O)[C@H](O)[C@H]3O)c(O)c(O)c1C2=O,inactive,
CNC(=O)[C@H]1O[C@@H](n2cnc3c(NCc4cc(Cl)ccc4OCc4cc(C)no4)ncnc32)[C@H](O)[C@@H]1N,inactive,
CCCCCCCCCCCCCCCCCC(=O)O,,49.9 µM (active)
COc1ccc(S(=O)(=O)N2C(=O)[C@@](c3ccccc3OC)(N3C[C@H](O)C[C@H]3C(=O)N(C)C)c3cc(Cl)ccc32)c(OC)c1,,40.7 µM (active)
O=c1c(O)c(-c2ccc(O)c(O)c2)oc2cc(O)cc(O)c12,inactive,
C[C@]12C=CC(=O)C=C1CC[C@@H]1[C@@H]2C(=O)C[C@@]2(C)[C@H]1CC[C@]2(O)C(=O)CO,inactive,
COCCOCCOC,inactive,
Cc1ccc(C)c(O)c1C,,13.4 µM (active)
CCCCN(CCCC)CCCC,inactive,
Cc1ccc2ncccc2c1,inactive,
CNCc1cc(F)ccc1Oc1ccc(Cl)c(Cl)c1,,32.6 µM (active)
FC(F)(F)C(F)(F)C(F)(F)C(F)(F)C(F)(F)C(F)(F)CCI,inactive,
